Consider nine compounds from PubChem BioAssay.

The subject of assay [1] is PRMT1 (protein arginine N-methyltransferase 1). As to the kind of experiment: PRMT1 binders on small-molecule microarrays, primary screen, biochemical, small-molecule microarray, 635 nm fluorescence (AID 1088).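 Also: binding of Prmt1 protein to compounds spotted on small-molecule microarray slides.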 The note with it: small-molecule microarray binding, higher = more signal.
Assay [2] in a line: yeast growth modulation, basal conditions, primary screen, YJM789 clinical isolate, OD600, 24 h (AID 1089).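 Also: growth of clinical yeast isolate S. cerevisiae YJM 789 seeded 1000 cells per well; test concentration not given here.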 The note with it: S. cerevisiae YJM789 growth, higher = more signal, called active from +8 up or from −8 down.
A short description of assay [3]: fission yeast growth modulation, primary screen, strain 972, OD600, 24 h, no modulator (AID 1090).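 Also: basal condition with compound alone and no growth modifier present; test concentration not given here.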 As to conditions: S. pombe 972 growth, higher = more signal, called active from +8 up or from −8 down.
Assay [4] in a line: S. cerevisiae growth modulation with rapamycin, primary screen, strain BY4716, OD600, 96 h (AID 1091). Also: test concentration not given here. As to conditions: higher = more signal, called active from +8 up or from −8 down.
The target in assay [5] is Torsin-1A-interacting protein 2 (Homo sapiens) (UniProt Q8NFQ8). As to the kind of experiment: LULL1 binders on small-molecule microarray, primary screen, cell lysate, human LULL1 lysate, 635/667 nm fluorescence (AID 1092).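 Also: probe is lysate of COS7 cells overexpressing human LULL1; score merges per-feature 667 nm fluorescence with signal-to-noise.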 The note with it: hLULL1 lysate binding, 635 nm fluorescence, higher = more signal.
Assay [6] is described as follows: E. coli growth modulation, two-sided OD650, primary screen, E. coli filamentation project, strain DRC41, 24 h (AID 1093).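 Also: MC1000 strain lacking acrAB efflux and sulA so SOS filamentation is blocked; test concentration not given here.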 As to conditions: OD650, 24 h, higher = more signal, called active from +8 up or from −8 down.
Assay [7] is described as follows: small-molecule microarray binders of probe aLefty2, primary screen, biochemical, biotinylated probe, 635/667 nm fluorescence (AID 1094).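 Also: score merges spot fluorescence near 667 nm with spot signal-to-noise ratio.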 The note with it: higher = more signal.
Assay [8] relates to Noggin (protein binding on small-molecule microarray). The experiment in a line: Noggin binders on small-molecule microarray, primary screen, biochemical, 635/667 nm fluorescence (AID 1095).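 Also: score merges 667 nm feature fluorescence with signal to noise over triplicate slides.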 The note with it: 635 nm fluorescence, higher = more signal.
In assay [9] the target is Neurogenic locus notch homolog protein 3 (Homo sapiens) (UniProt Q9UM47). The experiment in a line: NOTCH3 binders on small-molecule microarray, primary screen, biochemical, 635/667 nm fluorescence (AID 1096). The note with it: NOTCH3 binding, 635 nm fluorescence, higher = more signal.
The nature of assay [10]: small-molecule microarray binders of probe aEGFR, primary screen, biochemical, biotinylated probe, 635/667 nm fluorescence (AID 1097).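 Also: probe is a biotinylated anti-EGFR antibody binding compounds printed on slides; score combines fluorescence near 667 nm and signal to noise of each spot.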 As to conditions: higher = more signal.
Assay [11] has as its system Plasmodium falciparum Sir2 (PF13_0152, Sir2A). The experiment in a line: pfSir2 binders on small-molecule microarrays, primary screen, biochemical, small-molecule microarray, 635 nm fluorescence (AID 1098).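 Also: score merges spot fluorescence intensity with its signal-to-noise ratio.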 As to conditions: small-molecule microarray binding, fluorescence 635 nm; higher = more signal.
Assay [12] in a line: small-molecule microarray binders of probe aDKK1, primary screen, biochemical, biotinylated probe, 635/667 nm fluorescence (AID 1099).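 Also: score merges 667nm spot fluorescence with signal to noise across triplicate slides; reference of the scale not given here.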 As to conditions: higher = more signal.
Assay [13] can be described thus: small-molecule microarray binders of probe aCHRDL2, primary screen, biochemical, biotinylated probe, 635/667 nm fluorescence (AID 1100). The note with it: higher = more signal.
Assay [14] is described as follows: splicing luciferase reporter signal modulators, primary screen, spliceosome inhibition project, cell-based, HEK293, splice +/- reporter (AID 1101).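 Also: HEK293 cells carrying a splicing-competent luciferase reporter gene; test concentration not given here.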 The note with it: luminescence, 24 h, higher = more signal, called active from +8 up or from −8 down.
The target in assay [15] is Fibroblast growth factor 10 (Homo sapiens) (UniProt O15520). As to the kind of experiment: FGF10 binders on small-molecule microarrays, primary screen, biochemical, small-molecule microarray, 635 nm fluorescence (AID 1102). As to conditions: FGF10 binding, fluorescence 635 nm, higher = more signal.
For assay [16], the system named is glycogen synthase kinase-3 (GSK3A per assay name; protocol says GSK3B). The experiment in a line: GSK3 binders on small-molecule microarrays, primary screen, biochemical, small-molecule microarray, 635 nm fluorescence, GSK3A (AID 1103). Also: the record names both GSK3A and GSK3B. As to conditions: small-molecule microarray binding, fluorescence 635 nm; higher = more signal.
The target in assay [17] is Epidermal growth factor receptor (Homo sapiens) (UniProt P00533). As to the kind of experiment: EGFR binders on small-molecule microarrays, primary screen, biochemical, small-molecule microarray, 635 nm fluorescence (AID 1104).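 Also: score merges 667 nm emission intensity with spot signal to noise over triplicate slides.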 As to conditions: EGFR binding, higher = more signal.
Assay [18] concerns the target Follistatin-related protein 3 (Homo sapiens) (UniProt O95633). The experiment in a line: FSTL3 binders on small-molecule microarrays, primary screen, biochemical, small-molecule microarray, 635 nm fluorescence (AID 1105).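 Also: score merges emission near 667 nm and signal to noise per printed spot across three slides.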 The note with it: FSTL3 binding, higher = more signal.
Assay [19] addresses Dickkopf-related protein 1 (Homo sapiens) (UniProt O94907). As to the kind of experiment: DKK1 binders on small-molecule microarrays, primary screen, biochemical, small-molecule microarray, 635 nm fluorescence scan (AID 1106).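 Also: score merges emission near 667 nm with signal to noise over three replicate slides.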 The note with it: DKK1 binding, higher = more signal.
Assay [20] concerns Inhibin beta A chain (activin A). As to the kind of experiment: INHBA (activin A) binders on microarrays, primary screen, biochemical, small-molecule microarray, 635 nm fluorescence scan (AID 1107).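 Also: mouse activin A protein probed at 4.33 µg/mL on printed slides; score merges bound-protein fluorescence near 667 nm with spot signal-to-noise.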 The note with it: small-molecule microarray binding, higher = more signal.

The structures appear in SMILES notation. Calls of active or inactive are those of the source.

Fibroblast growth factor 10 (Homo sapiens), sequence (O15520 whole entry, looked up): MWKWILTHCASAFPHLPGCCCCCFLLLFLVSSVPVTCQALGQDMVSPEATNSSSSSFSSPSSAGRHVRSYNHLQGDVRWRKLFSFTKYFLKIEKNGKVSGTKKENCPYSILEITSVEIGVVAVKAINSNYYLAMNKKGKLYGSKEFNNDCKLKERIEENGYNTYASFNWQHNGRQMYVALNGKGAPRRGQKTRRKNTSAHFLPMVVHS
Neurogenic locus notch homolog protein 3 (Homo sapiens), sequence (Q9UM47 whole entry, looked up): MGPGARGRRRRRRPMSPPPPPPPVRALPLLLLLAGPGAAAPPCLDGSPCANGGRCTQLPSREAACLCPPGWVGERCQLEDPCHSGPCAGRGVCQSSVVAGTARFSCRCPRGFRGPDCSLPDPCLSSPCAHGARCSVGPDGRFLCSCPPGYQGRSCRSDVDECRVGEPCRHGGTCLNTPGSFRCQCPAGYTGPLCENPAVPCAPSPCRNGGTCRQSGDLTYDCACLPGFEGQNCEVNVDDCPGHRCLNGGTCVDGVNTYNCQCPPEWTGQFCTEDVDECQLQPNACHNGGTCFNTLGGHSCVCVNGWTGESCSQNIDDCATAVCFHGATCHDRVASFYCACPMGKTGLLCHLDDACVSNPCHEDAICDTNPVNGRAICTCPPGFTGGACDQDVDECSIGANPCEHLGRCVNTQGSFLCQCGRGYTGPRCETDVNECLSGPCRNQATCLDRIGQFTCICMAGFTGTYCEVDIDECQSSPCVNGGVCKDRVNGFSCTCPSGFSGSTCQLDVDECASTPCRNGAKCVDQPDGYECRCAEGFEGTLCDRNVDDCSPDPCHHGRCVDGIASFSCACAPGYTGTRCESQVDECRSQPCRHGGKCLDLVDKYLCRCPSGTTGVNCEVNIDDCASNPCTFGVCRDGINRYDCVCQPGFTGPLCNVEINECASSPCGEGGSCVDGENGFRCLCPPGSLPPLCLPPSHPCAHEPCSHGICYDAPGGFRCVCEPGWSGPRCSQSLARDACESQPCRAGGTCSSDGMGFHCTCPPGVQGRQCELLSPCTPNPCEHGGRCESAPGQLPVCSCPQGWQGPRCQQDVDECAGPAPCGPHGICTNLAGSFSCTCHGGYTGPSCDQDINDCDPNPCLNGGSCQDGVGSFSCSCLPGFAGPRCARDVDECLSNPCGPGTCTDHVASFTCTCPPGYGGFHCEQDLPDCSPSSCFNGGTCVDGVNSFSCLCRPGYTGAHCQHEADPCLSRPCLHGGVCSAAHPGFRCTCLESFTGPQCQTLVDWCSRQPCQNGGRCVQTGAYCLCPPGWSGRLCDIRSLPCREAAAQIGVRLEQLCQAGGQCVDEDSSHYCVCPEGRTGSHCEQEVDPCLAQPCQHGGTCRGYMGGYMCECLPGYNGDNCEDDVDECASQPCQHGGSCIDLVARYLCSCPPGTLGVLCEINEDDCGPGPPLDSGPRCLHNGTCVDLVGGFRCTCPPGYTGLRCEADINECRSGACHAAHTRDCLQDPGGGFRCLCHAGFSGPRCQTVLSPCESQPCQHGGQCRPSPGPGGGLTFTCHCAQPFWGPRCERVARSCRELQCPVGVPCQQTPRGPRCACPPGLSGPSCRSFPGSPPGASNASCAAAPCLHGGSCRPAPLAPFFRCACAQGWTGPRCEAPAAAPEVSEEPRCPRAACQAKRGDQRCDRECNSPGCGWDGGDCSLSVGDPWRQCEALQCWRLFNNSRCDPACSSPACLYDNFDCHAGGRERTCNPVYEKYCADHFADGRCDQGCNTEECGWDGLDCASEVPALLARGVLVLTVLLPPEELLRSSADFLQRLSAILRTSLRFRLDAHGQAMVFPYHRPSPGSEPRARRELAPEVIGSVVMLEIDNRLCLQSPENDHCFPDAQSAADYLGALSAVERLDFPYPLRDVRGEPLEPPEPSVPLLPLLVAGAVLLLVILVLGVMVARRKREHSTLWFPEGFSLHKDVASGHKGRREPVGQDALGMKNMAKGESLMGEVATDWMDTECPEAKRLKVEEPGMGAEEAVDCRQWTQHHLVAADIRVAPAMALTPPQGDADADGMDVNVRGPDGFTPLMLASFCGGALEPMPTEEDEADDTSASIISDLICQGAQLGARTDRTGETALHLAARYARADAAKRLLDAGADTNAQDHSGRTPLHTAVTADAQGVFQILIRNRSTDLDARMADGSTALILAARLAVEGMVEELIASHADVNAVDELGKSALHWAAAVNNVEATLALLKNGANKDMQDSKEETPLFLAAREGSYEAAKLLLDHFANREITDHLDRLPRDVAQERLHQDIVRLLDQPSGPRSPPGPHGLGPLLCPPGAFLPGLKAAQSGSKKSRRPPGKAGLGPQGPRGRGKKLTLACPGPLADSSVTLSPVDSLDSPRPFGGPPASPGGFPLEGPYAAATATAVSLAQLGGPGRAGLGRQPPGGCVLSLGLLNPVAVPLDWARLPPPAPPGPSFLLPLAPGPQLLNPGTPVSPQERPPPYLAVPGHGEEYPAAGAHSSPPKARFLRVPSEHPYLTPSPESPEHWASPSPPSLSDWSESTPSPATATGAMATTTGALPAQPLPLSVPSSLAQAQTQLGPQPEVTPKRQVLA
Torsin-1A-interacting protein 2 (Homo sapiens), sequence (Q8NFQ8 whole entry, looked up): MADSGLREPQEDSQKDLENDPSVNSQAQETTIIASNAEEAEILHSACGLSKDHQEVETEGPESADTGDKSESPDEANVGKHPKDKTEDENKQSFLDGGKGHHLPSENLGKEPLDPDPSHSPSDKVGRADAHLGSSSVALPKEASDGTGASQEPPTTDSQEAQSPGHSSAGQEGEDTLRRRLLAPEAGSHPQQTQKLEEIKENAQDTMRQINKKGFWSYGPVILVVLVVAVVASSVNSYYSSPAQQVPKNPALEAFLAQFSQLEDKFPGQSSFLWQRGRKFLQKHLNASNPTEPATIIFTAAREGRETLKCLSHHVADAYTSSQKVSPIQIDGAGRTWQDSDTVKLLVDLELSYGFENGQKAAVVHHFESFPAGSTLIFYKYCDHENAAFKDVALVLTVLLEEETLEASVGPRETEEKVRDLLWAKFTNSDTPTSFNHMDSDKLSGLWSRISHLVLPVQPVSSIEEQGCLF
Follistatin-related protein 3 (Homo sapiens), sequence (O95633 whole entry, looked up): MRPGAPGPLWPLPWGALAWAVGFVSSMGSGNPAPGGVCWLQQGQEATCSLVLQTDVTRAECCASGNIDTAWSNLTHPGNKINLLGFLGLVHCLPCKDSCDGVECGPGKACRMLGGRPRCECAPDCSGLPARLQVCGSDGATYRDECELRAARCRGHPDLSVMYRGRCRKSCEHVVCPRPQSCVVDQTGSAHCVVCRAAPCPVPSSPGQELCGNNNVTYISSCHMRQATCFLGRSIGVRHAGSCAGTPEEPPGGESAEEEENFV
Dickkopf-related protein 1 (Homo sapiens), sequence (O94907 whole entry, looked up): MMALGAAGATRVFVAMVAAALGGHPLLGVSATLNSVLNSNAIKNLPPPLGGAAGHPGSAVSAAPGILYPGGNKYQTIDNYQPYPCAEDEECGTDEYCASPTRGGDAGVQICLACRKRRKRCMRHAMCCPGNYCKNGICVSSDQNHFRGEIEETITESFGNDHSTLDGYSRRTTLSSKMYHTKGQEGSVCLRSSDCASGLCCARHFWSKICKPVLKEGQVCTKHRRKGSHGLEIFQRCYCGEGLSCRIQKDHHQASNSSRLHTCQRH
Epidermal growth factor receptor (Homo sapiens), sequence (P00533 whole entry, looked up): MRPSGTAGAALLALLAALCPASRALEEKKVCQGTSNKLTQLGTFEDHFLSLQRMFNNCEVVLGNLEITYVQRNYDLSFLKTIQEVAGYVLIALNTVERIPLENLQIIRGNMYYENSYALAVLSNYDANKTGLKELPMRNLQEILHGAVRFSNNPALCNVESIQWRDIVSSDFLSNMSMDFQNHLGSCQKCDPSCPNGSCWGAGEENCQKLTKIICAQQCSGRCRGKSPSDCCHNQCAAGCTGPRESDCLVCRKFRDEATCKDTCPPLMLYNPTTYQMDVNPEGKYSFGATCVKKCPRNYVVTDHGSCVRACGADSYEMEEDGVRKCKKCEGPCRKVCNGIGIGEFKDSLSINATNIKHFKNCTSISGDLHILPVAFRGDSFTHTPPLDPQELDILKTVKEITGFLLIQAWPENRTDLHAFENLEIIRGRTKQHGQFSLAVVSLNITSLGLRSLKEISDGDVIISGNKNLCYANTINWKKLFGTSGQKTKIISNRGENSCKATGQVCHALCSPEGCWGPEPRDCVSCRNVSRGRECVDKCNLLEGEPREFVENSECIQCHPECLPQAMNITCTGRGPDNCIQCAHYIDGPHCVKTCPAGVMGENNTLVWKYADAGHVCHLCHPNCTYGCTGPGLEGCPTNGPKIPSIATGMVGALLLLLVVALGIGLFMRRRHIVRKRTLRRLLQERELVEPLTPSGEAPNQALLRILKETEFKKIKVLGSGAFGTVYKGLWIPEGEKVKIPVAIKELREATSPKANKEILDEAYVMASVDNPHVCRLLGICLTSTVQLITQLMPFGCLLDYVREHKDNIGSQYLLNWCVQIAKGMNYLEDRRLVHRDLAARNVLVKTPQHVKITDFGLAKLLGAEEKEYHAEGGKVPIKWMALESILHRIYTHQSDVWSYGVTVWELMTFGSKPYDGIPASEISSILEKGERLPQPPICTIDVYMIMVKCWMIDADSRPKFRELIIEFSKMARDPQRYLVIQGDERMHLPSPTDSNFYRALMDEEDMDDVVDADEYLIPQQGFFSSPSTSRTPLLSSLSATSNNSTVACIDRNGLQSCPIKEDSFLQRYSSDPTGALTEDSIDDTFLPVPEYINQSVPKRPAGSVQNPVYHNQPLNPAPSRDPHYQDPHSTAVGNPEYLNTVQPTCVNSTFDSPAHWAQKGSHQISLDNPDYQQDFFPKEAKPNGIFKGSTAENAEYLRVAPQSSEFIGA

Consider `COCCOC(=O)N1C(=O)[C@@]2(c3cc(C#CCCO)ccc31)[C@H](c1ccc(O)cc1)N1[C@H](c3ccccc3)[C@H](c3ccccc3)OC(=O)[C@H]1[C@@H]2C(=O)Nc1nc2ccccc2s1`, for which the composite z-score is 1.55 in assay [1]; 2.84 in assay [5]; -0.0283 in [7]; 1.39 in assay [8]; 1.09 in [9]; 0.0082 in assay [10]. For the same compound, the composite z-score in [11] is 0.762; in assay [12] it was -0.0965; in [13], -0.148; in assay [15] it was 1.33; in assay [16], 1.32; in assay [17] it was 0.562. Further, the composite z-score in assay [18] was found to be 1.44; in [19] it was 0.685; in assay [20] it was 0.364. Moreover, the z-score was -0.123 (inactive) in [2]; -0.239 (inactive) in assay [3]; 0.691 (inactive) in assay [4]; 1.74 (inactive) in assay [6]; -1.13 (inactive) in [14].

For the compound `CO[C@@H]1COC(=O)[C@H](COCc2ccccc2)NC(=O)CC=C[C@@H](C)[C@H](OC)COC(=O)[C@H](COCc2ccccc2)NC(=O)CC=C[C@H]1C`, the composite z-score in assay [1] is 0.0472; in assay [5], -0.0267; in [7] it was -0.226; in assay [8] it was 0.63; in assay [9] it was -0.511; in assay [10] it was -0.0605. Also, the composite z-score is -0.23 in assay [11]; -0.466 in [12]; -0.942 in [13]; 0.168 in assay [15]; 0.376 in assay [16]; 0.48 in assay [17]. The composite z-score stood at 0.424 in assay [18], 0.96 in assay [19] and 1.51 in [20]. The z-score in [2] was 0.982 (inactive); in assay [3], -0.371 (inactive); in [4], 0.921 (inactive); in assay [6], -0.405 (inactive); in [14] it was -0.923 (inactive).

With `CN1C(=O)C2C=CC(C(O)c3ccc(N(C)C)cc3)N(Nc3ccc([N+](=O)[O-])cc3[N+](=O)[O-])C2C1=O` (stereo not given), the composite z-score came out at 1.1 in assay [1]; 2.77 in [5]; 0.452 in assay [7]; 0.0496 in assay [8]; 1.1 in assay [9]; 0.335 in assay [10]. The composite z-score in assay [11] was determined as 1.27; in assay [12], 1.17; in assay [13] it was 0.33; in assay [15] it was 0.887; in assay [16] it was 1.2; in assay [17] it was 0.737. The composite z-score in assay [18] stood at 1.2; in assay [19], 0.137; in assay [20], 1.49. In addition, the z-score in assay [2] is 0.0069 (inactive); in assay [3], -0.0787 (inactive); in assay [4], -0.183 (inactive); in assay [6], -0.465 (inactive); in [14], 1.16 (inactive).

Consider `C=C(COC)/C(=C/C[C@@H](OC(C)=O)c1cccc(OCCO)c1)c1cc(C(=O)OC)ccc1OC`, for which the composite z-score in assay [1] is 0.602; in assay [5], 0.228; in assay [7], 0.0116; in [8] it was 1.56; in assay [9], 0.493; in assay [10], -0.15. The composite z-score worked out at 0.695 in assay [11]; 0.258 in assay [12]; 0.258 in assay [13]; 0.0556 in assay [15]; 0.0957 in [16]; 0.214 in assay [17]. Further, the composite z-score in assay [18] was 0.121; in [19], -0.0663; in [20] it was 0.971. Also, the z-score was 0.036 (inactive) in [2]; -1.11 (inactive) in assay [3]; -1.03 (inactive) in [4]; 1.09 (inactive) in assay [6]; -0.964 (inactive) in assay [14].

For `O=C1O[C@H](c2ccccc2)[C@H](c2ccccc2)N2[C@H]1[C@@H](C(=O)Nc1nc3ccccc3s1)[C@]1(C(=O)Nc3ccc(C#CC4(O)CCCCCC4)cc31)[C@H]2c1ccc(O)cc1`, the composite z-score is 1.54 in assay [1]; 3.08 in [5]; 0.11 in assay [7]; 1.59 in assay [8]; 1.09 in assay [9]; -0.0214 in assay [10]. The composite z-score was 1.53 in assay [11]; 0.0991 in assay [12]; -0.0778 in assay [13]; 1.13 in [15]; 1.27 in [16]; 0.556 in assay [17]. Besides, the composite z-score stood at 0.976 in assay [18], 0.413 in assay [19] and 0.357 in assay [20]. The z-score was -0.0416 (inactive) in [2]; -0.265 (inactive) in assay [3]; 0.439 (inactive) in [4]; -0.616 (inactive) in assay [6]; -0.493 (inactive) in [14].

For `NC(=O)NCC#Cc1ccc2c(c1)[C@]1(C(=O)N2)[C@H](C(N)=O)[C@H]2C(=O)O[C@H](c3ccccc3)[C@H](c3ccccc3)N2[C@@H]1c1ccccc1OCCO`, the composite z-score in [1] was 1.22; in [5], 1.04; in assay [7] it was 0.129; in assay [8], 0.546; in assay [9], 1.11; in assay [10], -0.151. Also, the composite z-score amounted to 0.628 in assay [11]; 0.371 in [12]; 0.482 in assay [13]; 1.06 in assay [15]; 0.343 in assay [16]; 0.269 in assay [17]. Further, the results for the composite z-score in assay [18], in [19] and in assay [20] were 1.02, 0.576 and 1.02, respectively. Also, the z-score was 0.592 (inactive) in assay [2]; 0.742 (inactive) in [3]; 0.804 (inactive) in assay [4]; -0.829 (inactive) in assay [6]; -0.328 (inactive) in [14].

Turning to `CO[C@H]1COC(=O)CC=C[C@H](C)COC(=O)[C@@H](OCc2ccccc2)C=C[C@@H]1C`, the composite z-score in assay [1] was 1.52; in assay [5] it was 0.059; in assay [7] it was -0.368; in assay [8] it was 2.03; in [9], -0.532; in assay [10], -0.322. Also, the composite z-score in assay [11] was 0.558; in [12], -1.12; in assay [13] it was -1.62; in assay [15] it was 0.429; in assay [16], 1.28; in assay [17], 0.711. Besides, the figures for the composite z-score in [18], in assay [19] and in assay [20] were 1.2, 2.07 and 0.924, respectively. Moreover, the z-score in assay [2] was 0.0706 (inactive); in [3], -1.39 (inactive); in assay [4], -0.993 (inactive); in assay [6], 0.0129 (inactive); in [14], -1.71 (inactive).

In the case of `CCOC(=O)C[C@H]1[C@H](OC(=O)c2ccccc2-c2ccccc2)[C@@H](NC(=O)c2ccc(-c3ccccc3)cc2)c2cc(OCCCO)ccc2N1C(=O)Cc1ccc(OC)cc1`, the composite z-score in assay [1] was 0.362; in assay [5], 0.775; in [7] it was -0.0435; in assay [8], 0.19; in assay [9] it was 0.266; in assay [10], 0.0651. Moreover, the composite z-score in assay [11] is -0.0957; in assay [12], -0.394; in assay [13], -0.44; in assay [15], 0.295; in assay [16], -0.189; in assay [17], 0.147. Also, the composite z-score in assay [18] was 0.38; in assay [19] it was 0.428; in assay [20], 0.701. In addition, the z-score in assay [2] is -0.39 (inactive); in assay [3], -0.826 (inactive); in [4], 0.27 (inactive); in assay [6], -0.857 (inactive); in assay [14], -0.288 (inactive).

In the case of `COC(=O)c1c(CC[C@@H](CO)NC(=O)N[C@H](Cn2cc(-c3cncn3C)nn2)C(C)C)oc(C(C)=O)c1C(=O)OC`, the composite z-score in [1] was 1.09; in assay [5] it was 1.47; in assay [7], -0.0617; in [8], 0.209; in assay [9], 0.149; in assay [10], 0.19. For the same compound, the composite z-score in [11] is 0.844; in [12], -0.203; in [13], -0.342; in assay [15], 0.512; in assay [16] it was 0.861; in assay [17] it was 0.363. Further, the composite z-score in assay [18] was 0.165; in assay [19] it was 0.265; in assay [20] it was -0.253. Moreover, the z-score in [2] was -0.177 (inactive); in assay [3] it was -1.26 (inactive); in assay [4], -0.164 (inactive); in assay [6], 2.3 (inactive); in assay [14] it was -1.93 (inactive).
